The panel holds about 83,000 compounds, 20% with a hit somewhere; the sample as a whole holds those more often.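 Treatment: one concentration, 48 hours, 96-well format. Scoring: percent growth, with anything below 10 considered active.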 Calls of active or inactive are those of the source.
tested on: MOLT-4 leukemia; test: NCI-60 one-dose screen, 48 h (100 = growth as untreated, 0 = no growth, -100 = all killed); details: 10 µM unless noted

| SMILES | growth |
| --- | --- |
| CCCCNC(=O)NS(=O)(=O)c1ccc(N2N=C(c3ccc(C)cc3C)CC2c2ccc(N(C)C)cc2)cc1 (stereo not drawn) | 48.4% (inactive) |
| O=C(Nc1ccc(N2CCCCC2)c(Cl)c1)c1ccc(Br)o1 | 75.4% (inactive) |
| Nc1ccc(CCCCc2ccccc2)c(Cl)c1 | 69.2% (inactive) |
| COc1ccc(C(=O)/C=C/c2cc3c(c(OC)c2)OCC(=O)N3)cc1 | 6.17% (active) |
| CO[C@H]1/C=C/O[C@@]2(C)Oc3c(C)c(O)c4c(c3C2=O)C(=O)C(/C=N/N(c2ccccc2)c2ccccc2)=C(NC(=O)/C(C)=C\C=C\[C@H](C)[C@H](O)[C@@H](C)[C@@H](O)[C@@H](C)[C@H](OC(C)=O)[C@@H]1C)C4=O | 3.36% (active) |
| COc1cc(NC(=O)c2cccc(-c3cc(=O)c4c(O)c(OC)c(OC)cc4o3)c2)cc(OC)c1OC | 72.8% (inactive) |
| NC(N)=N/N=C/CO | 95.7% (inactive) |
| CCOC(=O)c1sc2ccc(NCc3nc[nH]c3C)cc2c1NC(=O)c1cc(OC)c(OC)c(OC)c1 | 88.2% (inactive) |
| CCCCCCCSc1ccc(C(=O)O)cc1 | 106% (inactive) |
| COc1cc2oc(-c3cccc(C(=O)Nc4ccc(C)cc4)c3)cc(=O)c2c(OC)c1OC | 54.7% (inactive) |
| Fc1ccc(Nc2nc3nonc3nc2Nc2ccc(F)cc2)cc1 | -8.01% (active) |
| C[C@@H]1C(=O)N(C[C@H](Cc2ccccc2)N(Cc2ccccc2)Cc2ccccc2)[C@]1(Cc1ccccc1)C(=O)OC(C)(C)C | 63.8% (inactive) |
| Cc1ccc(-n2nnc(C3=NCCc4c3[nH]c3ccc(Cl)cc43)c2C)cc1 | 49.6% (inactive) |
| CN(C)c1ccc(C#Cc2c(F)cccc2Cl)cc1 | 89.4% (inactive) |
| Clc1ccc2[nH]c3c(NCCCN4CCOCC4)ncnc3c2c1 | 53.5% (inactive) |
| Cc1nc(C)c(-c2nn3c(-c4cccc(F)c4)nnc3s2)s1 | 87% (inactive) |
| CC1(C)N=C(N)N=C(N)N1c1ccc(Cl)c(Cl)c1 | 34.6% (inactive) |

| SMILES | growth |
| --- | --- |
| CCOc1cccnc1/C=N/NC(N)=S | 7.07% (active) |
| COc1cc2oc(-c3cccc(C(=O)Nc4ccc(C#N)cc4)c3)cc(=O)c2c(O)c1OC | 88.3% (inactive) |
| O=C1NCC(=O)N(Cc2ccco2)[C@H]1Cc1ccccc1 | 102% (inactive) |
| O=C(Nc1ccccn1)[C@H](O)[C@@H](O)C(=O)N1CCOCC1 | 105% (inactive) |
| CCOC(=O)Cc1csc2nc(-c3ccccc3)nn12 | 111% (inactive) |
| CN(C)c1ccc(/C=C/c2c(F)cccc2F)cc1 | 97.4% (inactive) |
| Nc1ccn(C2OC(F)(CO)C(O)C2F)c(=O)n1 (stereo not drawn) | 18.8% (inactive) |
| CC(=O)C(C(C)=O)c1nc2sc3cc(Cl)ccc3n2c(=N)c1C#N | 67% (inactive) |
| CN(C)c1ccc2cc(-c3ccc(Cl)c(Cl)c3)c(N)nc2c1 | 31% (inactive) |
| Nc1c(C(=O)Nc2ccccc2)sc2nc3c(cc12)CCCCCC3 | 18.3% (inactive) |
| O=C(Nc1cccc2[nH]c(C(F)(F)F)nc12)c1cc(Cl)ccc1Cl | 17.9% (inactive) |
| NC(=S)N/N=C/C(=O)O | 44% (inactive) |
| COc1cc(/C=C2\C=C(c3ccccc3)N(CCc3ccccc3)C2=O)cc(OC)c1OC | 94.8% (inactive) |
| C(=C\c1nc2ccccc2[nH]1)/c1nc2ccccc2[nH]1 | 80.4% (inactive) |
| CCC(=O)OC1=C(C)SC2=NC(c3ccc(Cl)c(Cl)c3)=CC(c3cc(OC)c(OC)c(OC)c3)N21 (stereo not drawn) | 99.3% (inactive) |
| C=C(Cl)COC(=O)C(C)(C)O | 97.1% (inactive) |
